# Screening results from PubChem.
# PDI inh: inhibitors of human PDI, primary screen, biochemical, turbidity, single point, plate reader; Protein disulfide-isomerase (Homo sapiens), P07237; PDI insulin aggregation turbidity, A650, 90 min; inhibition, % at 10 µM; hit rate 0.052% among 350,000; AID 588391, 2011;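 active = mean inhibition across replicates of 30% or more, whatever share of single replicates reach that level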
# Target sequence (P07237 whole entry, looked up): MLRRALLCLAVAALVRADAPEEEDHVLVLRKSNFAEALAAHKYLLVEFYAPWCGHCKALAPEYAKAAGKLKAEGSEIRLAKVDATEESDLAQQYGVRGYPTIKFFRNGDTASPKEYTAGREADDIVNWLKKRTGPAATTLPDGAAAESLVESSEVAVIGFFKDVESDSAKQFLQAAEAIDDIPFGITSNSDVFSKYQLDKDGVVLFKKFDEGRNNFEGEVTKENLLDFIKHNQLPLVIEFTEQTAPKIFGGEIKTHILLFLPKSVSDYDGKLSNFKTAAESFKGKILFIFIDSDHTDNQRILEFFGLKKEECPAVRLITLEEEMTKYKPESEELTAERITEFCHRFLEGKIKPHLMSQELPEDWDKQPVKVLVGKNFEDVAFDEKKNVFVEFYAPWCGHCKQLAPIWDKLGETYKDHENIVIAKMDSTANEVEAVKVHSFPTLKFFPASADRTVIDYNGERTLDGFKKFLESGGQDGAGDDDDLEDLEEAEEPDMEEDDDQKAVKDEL
# ERAP1 HTS inh: human ERAP1 aminopeptidase inhibitors, primary screen, biochemical, single point, plate reader; Endoplasmic reticulum aminopeptidase 1 (Homo sapiens), Q9NZ08; recombinant ERAP1, Leu-AMC fluorescence, 60 min; inhibition, % at 10.7 µM; hit rate 0.15% among 340,000; AID 652197, 2013;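 active = mean replicate inhibition of at least 30%, or all replicates individually reaching that 30% level; inactive = mean below 30% and not every replicate reaching it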
# CaV13 FRET inh: Disruptors of the CACNA1D IQ motif to Ca2+-dependent inactivation inhibitor domain association, primary screening, Förster resonance energy transfer in intact living … | HEK cells, CFP/YFP FRET ICDI-IQ, plate reader, 10 min; percent FRET-ratio fall versus neutral wells | inhibition, % at 12.3 µM | hit rate 0.098% among 340,000;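 active = mean replicate inhibition of at least 30% and at least 1% of replicates passing that level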
# ERp5 block: inhibitors of ERp5-driven insulin aggregation, primary screen, biochemical, turbidity, absorbance 650 nm, single point. Protein disulfide-isomerase A6 (Homo sapiens), Q15084. 90 min. inhibition, % at 9.99 µM. hit rate 0.05% among 350,000. AID 651711, 2012;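 active = mean replicate inhibition above about 25%, with every replicate also reaching it, limit read from the data, passing the limit was not always enough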
# PGC1a acetyl inh: inhibitors of PGC1a acetylation signal, primary screen, cell-based, U2OS, AlphaScreen, inhibitor mode. inhibition, % at 15.6 µM. AlphaScreen anti-acetyl-lysine; with virally co-expressed GCN5 acetyltransferase. hit rate 0.17% among 350,000. AID 651687, 2012;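 active = every replicate shows inhibition of at least 40%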
# PglD DTNB: C. jejuni PglD acetyltransferase inhibitors, primary screen, biochemical, DTNB colorimetric, single point. UDP-N-acetylbacillosamine N-acetyltransferase PglD (Campylobacter jejuni). purified PglD enzyme, DTNB colorimetric CoA detection. inhibition, % at 12.5 µM. hit rate 0.098% among 360,000; in the data active = inhibition above about 16%, passing the limit was not always enough
# A number is an active result; i = inactive; nt = no result shown; + = active, no number. Sampled rows, rich in hits. Any-hit rate of the full collection: about 0.46%.
SMILES,PDI inh,ERAP1 HTS inh,CaV13 FRET inh,ERp5 block,PGC1a acetyl inh,PglD DTNB
Cc1cccn2c(=O)c3cc(C(=O)NCCN4CCOCC4)c(=N)n(CCCN4CCOCC4)c3nc12,i,35,i,i,i,i
Cc1ccc(C2=NN(S(=O)(=O)c3ccccc3)C(c3ccco3)C2)cc1 (stereo not given),i,i,i,i,i,i
O=C(CN1CCOCC1)Nc1ccc(Cl)c(Cl)c1,i,i,nt,i,nt,i
O=C(Cc1nc2ccccc2[nH]c1=O)c1ccccc1,i,i,58,i,i,nt
C[C@H](CO)N1C[C@H](C)[C@H](CN(C)S(=O)(=O)c2cccs2)Oc2ccc(NC(=O)Cc3cn(C)c4ccccc34)cc2C1=O,nt,i,nt,i,i,i
CC(C)NC(=O)N(C)C[C@H]1OCCCC[C@H](C)Oc2ccc(NC(=O)CCCN(C)C)cc2C(=O)N([C@H](C)CO)C[C@@H]1C,nt,i,nt,i,i,i
CCCCC1CCC(C(=O)OC(C)C(=O)Nc2ccc(NC(C)=O)cc2)CC1 (stereo not given),i,75,nt,i,i,i
Cc1cccc(CS(=O)(=O)c2nnc([C@H](Cc3ccccc3)NC(=O)OC(C)(C)C)o2)c1,i,nt,nt,nt,60,i
CC1=C(C(=O)OC(C)(C)C)C(c2ccc3ccccc3c2)NC(=O)N1C (stereo not given),i,i,i,i,66,i
COc1cc2ccc(=O)oc2cc1O,nt,74,nt,i,i,i
O=C(Nc1ccc2nc(-c3ccccn3)[nH]c2c1)C1CCCCC1,i,nt,i,nt,i,i
CCn1c(SCC(=O)NC2CCCCC2)nc2ccccc2c1=O,i,55,i,i,i,i
C[C@@H]1CN([C@@H](C)CO)C(=O)c2cccc(NC(=O)c3cnccn3)c2O[C@H]1CN(C)Cc1ccc(Cl)c(Cl)c1,nt,32,nt,i,i,i
CCOc1ccc(N(C)c2ccc(/C=C3/SC(=S)NC3=O)cc2)cc1,i,i,i,i,nt,i
COCCCNC(=O)/C(C#N)=C1\N=C(NC(=O)c2cccs2)c2ccccc21,i,54,i,i,i,nt
CN(CC(=O)Nc1ccc(F)cc1)CC(=O)NC1CCCCC1,i,i,i,25,i,i
CCOC(=O)C1(Cc2ccccc2)NC(c2ccccc2F)C2C(=O)N(CC)C(=O)C21 (stereo not given),i,nt,i,nt,nt,i
CCCCn1c(SCC(=O)NCc2ccc3c(c2)OCO3)nnc1C(CC)N(C)C (stereo not given),i,i,i,i,44,i
COc1cccc(CN2C[C@@H]3N[C@H](C2)C3c2ccc(-c3ccccc3C)cc2)c1 (stereo not given in full),nt,nt,nt,nt,i,nt
Cc1ccc(C)c(-n2c(Cc3cc(=O)[nH]c(=O)[nH]3)nnc2SC(C)C)c1,i,nt,39,i,i,i
O=c1c2ccccc2sn1-c1ccc(F)cc1,i,52,i,i,i,i
COc1cc(/C=C2\SC(=S)N(NS(=O)(=O)c3ccccc3)C2=O)ccc1O,41,i,i,i,i,i
C[C@@H]1CN([C@@H](C)CO)S(=O)(=O)c2ccc(-c3cncnc3)cc2O[C@@H]1CN(C)C(=O)CC1CC1,nt,i,nt,i,i,i
COCCCn1c(C(=O)N2CCOCC2)cc2c(=O)n3ccccc3nc21,i,54,i,i,i,i
O=C(CCn1c(=O)c2sccc2n(Cc2cc(=O)n3ccccc3n2)c1=O)NCc1ccco1,i,nt,i,nt,i,i
SMILES,PDI inh,ERAP1 HTS inh,CaV13 FRET inh,ERp5 block,PGC1a acetyl inh,PglD DTNB
OC[C@@H]1CN(Cc2ccccc2)C[C@H](n2cnc3c(NCc4ccco4)ncnc32)O1,i,i,i,i,101,i
O=C(CCN1C(=O)/C(=C\c2ccccc2)SC1=S)NCCCN1CCOCC1,i,i,i,26,i,i
COc1ccc(NC(=O)Nc2ccc3c(c2)C(=O)N([C@@H](C)CO)C[C@@H](C)[C@@H](CN(C)C(=O)NC(C)C)OCCCC[C@@H](C)O3)cc1,nt,i,nt,i,i,i
C[C@@H]1CN([C@H](C)CO)C(=O)Cc2cc(NC(=O)Cc3ccccc3)ccc2O[C@H]1CN(C)C(=O)Nc1ccc(C(F)(F)F)cc1,nt,i,nt,i,i,i
C[C@@H]1CN([C@H](C)CO)C(=O)Cc2cc(NS(C)(=O)=O)ccc2O[C@H]1CN(C)C(=O)Nc1ccc(C(F)(F)F)cc1,nt,i,nt,i,i,i
Cc1ccc(-n2c(SCC(=O)NCC3CCCO3)nc3ccccc3c2=O)cc1C (stereo not given),i,i,i,i,nt,nt
C[C@H](CO)N1C[C@H](C)[C@@H](CN(C)C(=O)Nc2ccccc2)Oc2ccc(NS(=O)(=O)c3ccc(Cl)cc3)cc2C1=O,nt,i,nt,i,i,i
COc1ccccc1CN1C(=O)c2ccccc2[C@](Cc2ccccc2I)(C(=O)NCc2ccccc2)[C@@H]1c1ccc(CO)cc1,nt,nt,nt,nt,i,nt
Cn1ncc2c(O/N=C(\N)c3ccc(C(C)(C)C)cc3)ncnc21,i,nt,nt,nt,96,i
CN(C)C(=O)[C@H]1[C@H](CO)[C@H]2Cn3c(ccc(-c4ccccc4)c3=O)[C@@H]1N2C(=O)C1CCC1,nt,i,nt,i,nt,i
COc1cccc(C(=O)CSc2nnc(CNS(=O)(=O)c3ccc(C)cc3)n2C)c1,i,nt,nt,nt,89,nt
NC(=S)NC1CC2CC1C1C=CCC21 (stereo not given),i,i,i,i,nt,nt
CN1C(=O)c2cc(NC(=O)Nc3ccc(F)cc3)ccc2OC[C@@H]2O[C@H](CC(=O)NC3CCC3)CC[C@@H]21,nt,i,nt,i,i,i
Cc1noc(C)c1NC(=O)Nc1ccc2c(c1)C(=O)N([C@@H](C)CO)C[C@H](C)[C@H](CN(C)C(=O)Nc1ccc(C(F)(F)F)cc1)OCCCC[C@H](C)O2,nt,i,nt,i,i,i
COc1cccc(S(=O)(=O)Nc2ccc3c(c2)[C@H]2C[C@@H](CC(=O)NCc4ccc(Cl)cc4)O[C@H](CO)[C@H]2O3)c1,nt,i,nt,i,i,i
Cc1[nH]c2ccccc2c1C(=O)/C=C/c1ccccc1,i,nt,i,nt,71,i
CC(C)NC(=S)N=Nc1c(O)[nH]c2ccc(C(C)C)cc12,i,i,i,i,48,i
N#Cc1ccc(NC(=O)Cn2c3[n+](c4ccc(C(F)(F)F)cc42)CCCCC3)cc1,i,64,i,i,nt,nt
O=S(=O)(c1ccccc1)N1N=C(c2ccc(O)cc2)CC1c1ccco1 (stereo not given),38,i,i,i,nt,i
O=C(O)C1C2CC3OC(=O)C1C3C2 (stereo not given),i,i,i,i,62,i
Cc1nc2ncccn2c1-c1csc(Nc2ccc(O)cc2)n1,53,i,i,i,i,nt
Cc1cccn2c(=O)c3cc(C(=O)NCCN4CCOCC4)c(=N)n(CCc4ccccc4)c3nc12,i,nt,34,nt,i,i
